PubChem BioAssay AID623911 (Vanderbilt High Throughput Screening Facility, 2012)
The campaign covered roughly 2,100 compounds. About 770 (37%) were called active.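 The calls were made as follows: active = by-eye trace score of 1 for enhancers or -1 for inhibitors, so actives lie on both sides (some results past the limit were not filed as active); inactive = score 0, or 3 fluorescent, or 4 baseline rise.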 This is one part of the list.

These molecules were tested against G protein-activated inward rectifier potassium channel 2 (Homo sapiens) + G protein-activated inward rectifier potassium channel 1 (Homo sapiens) (UniProt P48051+P48549) (assay: GIRK1/2 thallium flux modulators, retest, confirmation, cell-based, HEK293 rmGlu8/hGIRK1/2, FluoZin-2 (AID 623911)). Conditions: HEK293 rmGlu8/hGIRK1/2, thallium flux FluoZin-2; actives lie on both sides; glutamate co-added at its EC20 level.
Chain of G protein-activated inward rectifier potassium channel 2 (Homo sapiens) + G protein-activated inward rectifier potassium channel 1 (Homo sapiens) (P48051 whole entry, looked up): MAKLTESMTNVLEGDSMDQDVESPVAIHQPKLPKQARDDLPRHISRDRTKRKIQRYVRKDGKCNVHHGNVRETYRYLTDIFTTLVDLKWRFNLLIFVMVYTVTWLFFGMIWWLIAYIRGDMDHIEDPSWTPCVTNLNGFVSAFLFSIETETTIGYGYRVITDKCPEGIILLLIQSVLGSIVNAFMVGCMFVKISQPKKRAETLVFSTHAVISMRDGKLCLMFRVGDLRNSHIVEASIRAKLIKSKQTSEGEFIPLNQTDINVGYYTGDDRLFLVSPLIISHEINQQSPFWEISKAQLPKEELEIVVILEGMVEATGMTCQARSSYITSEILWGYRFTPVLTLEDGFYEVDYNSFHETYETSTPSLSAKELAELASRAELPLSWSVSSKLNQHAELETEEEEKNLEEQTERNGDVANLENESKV
Chain of G protein-activated inward rectifier potassium channel 2 (Homo sapiens) + G protein-activated inward rectifier potassium channel 1 (Homo sapiens) (P48549 whole entry, looked up): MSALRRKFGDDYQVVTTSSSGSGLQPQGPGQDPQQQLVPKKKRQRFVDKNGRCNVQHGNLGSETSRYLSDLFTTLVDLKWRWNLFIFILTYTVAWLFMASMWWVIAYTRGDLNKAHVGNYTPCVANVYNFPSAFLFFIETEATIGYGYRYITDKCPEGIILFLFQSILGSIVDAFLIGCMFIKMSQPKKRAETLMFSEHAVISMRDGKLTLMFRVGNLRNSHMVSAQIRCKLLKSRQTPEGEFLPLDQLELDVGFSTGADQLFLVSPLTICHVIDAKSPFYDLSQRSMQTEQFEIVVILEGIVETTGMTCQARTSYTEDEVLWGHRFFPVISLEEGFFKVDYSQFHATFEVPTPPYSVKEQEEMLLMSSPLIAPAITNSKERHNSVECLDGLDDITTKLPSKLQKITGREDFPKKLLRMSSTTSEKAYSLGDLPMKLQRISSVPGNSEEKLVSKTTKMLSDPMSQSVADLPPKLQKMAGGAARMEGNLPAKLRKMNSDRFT

Manual score, inactive:
COc1cc(/C=C2\S/C(=N/S(=O)(=O)c3ccc(C)cc3)NC2=O)c([N+](=O)[O-])cc1OC 0, Cc1cc(C(=O)CSc2n[nH]c(N)n2)c(C)n1-c1cc(F)ccc1F 0, Cc1ccc(SC(C)C(=O)Nc2ccc(S(=O)(=O)N3CCOCC3)cc2)cc1 (stereo not drawn) 0, Cc1cccc2cc(/C=C3\N=C(c4ccccc4)OC3=O)c(N3CCOCC3)nc12 3, CCc1cc2c(=O)n(CC)c(SC(C)C(=O)Nc3c(C)n(C)n(-c4ccccc4)c3=O)nc2s1 (stereo not drawn) 0, N#CC(C#N)=C1C=C2C=C(N3CCCCCC3)CCC2CC1 (stereo not drawn) 3, C=C(C)C1CC=C(C)/C(=N/NC(=S)Nc2ccccc2)C1 (stereo not drawn) 0, COC(=O)NC(=S)Nc1ccc(Oc2ccc(Cl)cc2Cl)c(Cl)c1 0, Cc1cc(NC(=O)CSc2nc3ccsc3c(=O)n2NC(=O)c2ccccc2)no1 0, Cc1cccc(OCC(=O)NC(=S)N2CCCc3ccccc32)c1 0, CSC(=O)NC12CC3CC(CC(C)(C3)C1)C2 0, Cc1ccc(NC2=NC(=S)N(CC#N)C23CCCCC3)cc1 0, N#Cc1c(-c2ccco2)nc(SCc2ccc(F)cc2)[nH]c1=O 0, O=C(CCS(=O)NCc1ccccc1)NCc1ccccc1 (stereo not drawn) 0, CC(NC(=O)COc1ccccc1)C(=O)NC1=NCCS1 (stereo not drawn) 0, O=C(O)CC/C(=C\c1cc([N+](=O)[O-])ccc1Cl)c1nc2ccccc2s1 -0.5, CN(C)S(=O)(=O)c1cc(NC(=O)COC(=O)c2ccc3c(c2)OCO3)ccc1Cl 0.5, CCn1c(=S)[nH]c2cc(C(=O)OC)ccc2c1=O 0.5, CCCC(c1c(C)n(C)n(-c2ccccc2)c1=O)c1c(C)n(C)n(-c2ccccc2)c1=O 0, O=C(NCCN1CCN(C(=O)Nc2ccccc2)CC1)Nc1ccccc1 0, COc1ccc(CNC(=O)CSCc2ccccc2Cl)cc1 0, O=C(CSc1nc2ccccc2c(=O)n1CC1CCCO1)N1CCN(c2ccccc2)CC1 (stereo not drawn) 0, CNC(=S)N=Nc1c(O)[nH]c2ccc(C(C)C)cc12 0, O=C(NCc1ccccc1)C(=O)Nc1nc(C23CC4CC(CC(C4)C2)C3)cs1 0, CC(CCc1ccccc1)NC(=O)N1CCOCC1 (stereo not drawn) 0, Nc1nc(Nc2ccccc2)nc(NCc2ccco2)c1[N+](=O)[O-] 0, COc1ccc2c(-c3ccccc3)cc(SCC(=O)N(C)C3CCS(=O)(=O)C3)nc2c1 (stereo not drawn) 0, Cc1ccccc1C(=O)NC(=S)NCCc1ccccc1 0, COc1ccc(C(C)N2CC34C=CC(O3)C(C(=O)OCC(C)C)C4C2=O)cc1 (stereo not drawn) 0, O=C(CSc1nnc2ccccn12)Nc1nsc(-c2ccccc2)n1 0, CCOC(=O)CC1=C(C(=O)OCC)C(c2cccs2)C(C#N)=C(N)O1 (stereo not drawn) 0, CSc1nc(Sc2ccccc2)c2ccccc2n1 0, CCC/C(=N/NC(=O)c1csc(C)c1C)c1ccc(Cl)s1 0, COC(=O)COn1c(SC(C)C)nc2ccccc2c1=O 0, O=C(NCc1cccs1)c1cccnc1C(=O)O 0, Cc1nn(-c2ccccc2)c(OC(=O)c2cccs2)c1S(=O)(=O)c1ccccc1 0, CC1CCCC(n2c(=S)[nH]c3ccccc3c2=O)C1C (stereo not drawn) 3, Cc1cc(O)c(C(C[N+](=O)[O-])c2ccc(Cl)cc2Cl)c(=O)o1 (stereo not drawn) 0, CCn1c(=O)c(C(=O)NCCCO)c(O)c2ccccc21 0, Cc1cc2cc3c(cc2nc1SCC(=O)N1CCN(C(=O)c2ccco2)CC1)OCO3 0, O=C1CC(N2CCN(c3nc4ccccc4s3)CC2)C(=O)N1c1ccc(F)cc1 (stereo not drawn) 0, COc1ccc(-c2nnc(NC(=O)c3ccc(S(=O)(=O)N4CCCc5ccccc54)cc3)o2)cc1 0, CC(C)NC(=S)N/N=C/c1cc(Br)ccc1O 0

Manual score, active:
CC(C)CC(=O)NC(=S)N(Cc1ccccc1)Cc1ccccc1 1, Oc1cccc(NC(=S)Nc2ccc(SC(F)F)cc2)c1 1, CCOC(=O)C1=NN(C(=O)c2ccc(C)cc2)C(O)(c2ccc(Cl)cc2)C1 (stereo not drawn) 1, Cc1cccc(NC(=S)NNC(=O)c2csc3c2CCC(C)C3)c1 (stereo not drawn) 1, Cc1csc(NC(=S)Nc2cccc(Cl)c2)n1 1, Cc1ccc(C)c2[nH]c(=O)c(CN(CCN3CCCC3)C(=O)Nc3ccc(F)cc3)cc12 -1, CCc1cc(C(=O)NNC(=S)Nc2cccc(C)c2)cs1 1, CCCc1ccc(OCC(=O)NNC(=S)NC(=O)c2ccco2)cc1 1, Cc1ccc(C)c(NC(=S)NNC(=O)c2csc(C(C)C)c2)c1 1, FC(F)(F)c1cnc(NNC(=S)Nc2ccc(Cl)cc2)c(Cl)c1 1, CCCCn1c(N)c(C(=S)NC(=O)CC(C)C)c(=O)n(C)c1=O 1, O=C(N/N=C(\c1ccccc1)c1cccnc1)C(O)(c1ccccc1)c1ccccc1 -1, CCOC(=O)N1CCN(C(=O)CN(Cc2ccccc2)S(=O)(=O)c2ccc(OC)c(C)c2)CC1 -1, COc1ccc(NC2=NC(=S)N(c3ccccc3C)C23CCCCC3)cc1 1, CCN(Cc1ccccc1)C(c1ccccn1)c1nnnn1C1CCCCC1 (stereo not drawn) -1, O=C(N/N=C\c1ccc(Cl)s1)c1cccs1 1, CC(C)(C)CC(C)(C)NCC(O)COc1c(F)cc(Br)cc1F (stereo not drawn) -1, CSc1ccccc1NC(=O)Nc1ccccc1 1, Fc1ccc(CSc2nc3ccccc3[nH]2)c2ccccc12 1, CCC(C)n1c(=S)[nH]c2c(sc3ccc([N+](=O)[O-])cc32)c1=O (stereo not drawn) 1, CO/N=C(\Cn1ncc(N2CCCC2)c(Cl)c1=O)c1ccc(Cl)cc1 -1, CCCCN(C)C1=Nc2cccc3cccc1c23 -1, CCOc1ccccc1Cn1c(=O)oc2ccc(C)cc21 -1, CCCCOc1ccc(C(=O)OC2CC(C)N(C)CC2C)cc1 (stereo not drawn) -1, Cc1oc(-c2cccc(Cl)c2)nc1CN1CCCC(C(=O)NCc2ccco2)C1 (stereo not drawn) -1, O=C(COc1ccccc1)NC(=S)N1CCc2ccccc21 1, O=C(Oc1ccccc1C(=S)N1CCCCC1)c1cc([N+](=O)[O-])cc([N+](=O)[O-])c1 -1, Cc1ccc(C(=O)NNc2nc3ccccc3nc2C(F)(F)F)cc1 1, COc1cccc(CNc2nc3ccccc3n2CCN2CCCCC2)c1OC -1, O=C(NC(=S)Nc1ccc(N2CCCCC2)cc1)c1ccco1 1
